53 compounds from PMC4336329 (PLoS ONE, 2015) can be followed below.

About 14,000 (4.5%) of roughly 310,000 compounds showed an effect of 50% or more. Effects have a minus sign here. The sample as a whole holds a higher share of strong results than the screen did.
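Further: peak tail current of the secondary pulse compared with the same well before compound.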

In this experiment the target is human ether-à-go-go-related gene (hERG) potassium channel (human, UniProt Q12809). Kind of experiment: primary screen, population patch clamp on CHO cells stably expressing hERG; higher = less effect of the substance.
Sequence of human ether-à-go-go-related gene (hERG) potassium channel (Q12809 whole entry, looked up): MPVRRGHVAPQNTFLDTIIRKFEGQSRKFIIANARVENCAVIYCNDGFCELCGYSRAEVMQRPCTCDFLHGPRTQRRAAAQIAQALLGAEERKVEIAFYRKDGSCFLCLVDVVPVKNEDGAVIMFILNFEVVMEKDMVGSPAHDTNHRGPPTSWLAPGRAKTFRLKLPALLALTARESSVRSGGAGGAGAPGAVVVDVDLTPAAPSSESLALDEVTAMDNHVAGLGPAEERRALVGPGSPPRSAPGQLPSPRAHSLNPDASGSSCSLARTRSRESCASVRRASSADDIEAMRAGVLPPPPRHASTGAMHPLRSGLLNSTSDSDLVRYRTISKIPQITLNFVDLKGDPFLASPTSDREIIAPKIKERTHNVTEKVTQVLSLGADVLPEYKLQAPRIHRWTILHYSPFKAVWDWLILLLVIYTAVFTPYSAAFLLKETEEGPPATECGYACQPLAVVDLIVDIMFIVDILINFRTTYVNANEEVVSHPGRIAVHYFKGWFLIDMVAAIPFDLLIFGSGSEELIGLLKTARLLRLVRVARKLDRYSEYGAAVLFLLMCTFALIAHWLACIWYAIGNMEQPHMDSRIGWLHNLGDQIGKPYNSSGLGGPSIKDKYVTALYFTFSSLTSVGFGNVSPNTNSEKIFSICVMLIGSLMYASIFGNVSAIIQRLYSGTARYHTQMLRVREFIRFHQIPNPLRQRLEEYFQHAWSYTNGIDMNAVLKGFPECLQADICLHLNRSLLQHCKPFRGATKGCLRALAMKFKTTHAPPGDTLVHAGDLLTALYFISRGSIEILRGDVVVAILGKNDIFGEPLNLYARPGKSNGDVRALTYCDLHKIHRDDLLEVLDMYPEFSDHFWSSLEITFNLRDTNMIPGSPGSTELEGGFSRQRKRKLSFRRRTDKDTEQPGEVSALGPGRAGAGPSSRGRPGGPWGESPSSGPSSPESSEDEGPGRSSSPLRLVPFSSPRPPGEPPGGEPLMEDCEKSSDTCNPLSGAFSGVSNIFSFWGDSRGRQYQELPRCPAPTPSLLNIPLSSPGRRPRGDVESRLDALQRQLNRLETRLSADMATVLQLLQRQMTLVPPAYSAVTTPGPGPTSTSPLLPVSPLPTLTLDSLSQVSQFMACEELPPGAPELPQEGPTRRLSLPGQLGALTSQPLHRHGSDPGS
As for `Cc1oc2c(c(C)cc3oc(=O)c(CC(=O)NCCCN4CCCC4=O)c(C)c32)c1C`, the “hERG current change (%, negative = inhibition) at 10uM” value is recorded as -0.519%. The same measure for `CCN(CC)CCCNC(=O)c1ccc2c(Cl)c3c(nc2c1)CCCC3`: -48.7%; for `Cc1nc(N2CCN(c3ccccn3)CC2)c2c(C)c(C(=O)Nc3ccc(F)c(Cl)c3)sc2n1`: 14.2%; for `Cc1ccc(S(=O)(=O)Nc2c(C(=O)O)[nH]c3ccccc23)c(C)c1`: 8.39%.

As for `CN1CCN(C(CNS(=O)(=O)c2cccs2)c2cccnc2)CC1` (centres unmarked), the “hERG current change (%, negative = inhibition) at 10uM” value is reported as -21.4%. The same measure for `O=C(O)c1nn2c(C(F)(F)F)cc(-c3cccs3)nc2c1Cl`: 1.4%.

For the compound `CN(C1CCS(=O)(=O)C1)S(=O)(=O)c1cccs1` (centres unmarked), the “hERG current change (%, negative = inhibition) at 10uM” value is listed as -51.6%.

In the case of `COc1ccc(OC)c(S(=O)(=O)Nc2c(F)cccc2F)c1`, the “hERG current change (%, negative = inhibition) at 10uM” value is 16%. The same measure for `Cc1ccc(SC(C)C(=O)NCc2cccnc2)cc1` (centres unmarked): 5.44%; for `O=C(CN1C(=O)C2CC=C(Cl)CC2C1=O)Nc1ccc(C(=O)O)cc1` (centres unmarked): 3.39%; for `CC(C)C(NC(=O)C1CCCCC1)C(=O)Nc1ccncc1` (centres unmarked): 9.18%. The same measure for `Cc1ccnc(NC(=O)c2ccc(S(=O)(=O)N3CCCCC3)cc2)c1`: -17.9%; for `NC(=O)c1c(-c2cccs2)csc1N`: 3.94%. Take `CC(OC(=O)CCCOc1ccccc1)C(=O)NC(N)=O` (centres unmarked): the “hERG current change (%, negative = inhibition) at 10uM” value is 9%. Take `Cc1ccc(Nc2nnc(-c3ccc4c(c3)OCO4)o2)c(C)c1`: the “hERG current change (%, negative = inhibition) at 10uM” value is reported as 19.8%. `CCN(CC)CCCNC(=O)c1cc(Nc2ccc(OC)cc2)nc2ccccc12`: the “hERG current change (%, negative = inhibition) at 10uM” value is -53.8%. On to `Cc1ccc(C(=O)Nc2nnc(S(=O)(=O)N3CCN(c4ccc(F)cc4)CC3)s2)cc1`, for which the “hERG current change (%, negative = inhibition) at 10uM” value was determined as 2.59%.

`CC(=O)N1CCN(CC(=O)Nc2ccccc2Sc2ccc(Cl)cc2)CC1`: the “hERG current change (%, negative = inhibition) at 10uM” value is -78%. As for `O=C(N=C1c2ccccc2CN1c1ccccc1)c1cccc([N+](=O)[O-])c1`, the “hERG current change (%, negative = inhibition) at 10uM” value is recorded as -1.72%. With `O=C(NCCc1ccc(Cl)cc1)C1=CC=CN2CCS(=O)(=O)N=C12`, the “hERG current change (%, negative = inhibition) at 10uM” value was -9.31%.

With `O=S(=O)(NCc1cccnc1)c1ccc(Cl)s1`, the “hERG current change (%, negative = inhibition) at 10uM” value is given as 6.91%. The same measure for `CC1C(=O)CCN(C(C)C)C1C.Cl` (centres unmarked): 8.54%; for `Cn1c(=O)c2c(nc(CN3CCc4ccccc4C3)n2Cc2ccccc2)n(C)c1=O`: -17.5%; for `CCc1nnc(NC(=O)CSc2nnc3ncccn23)s1`: 19.2%.

For `O=C(COc1ccccc1)NC1CCN(Cc2ccccc2)CC1`, the “hERG current change (%, negative = inhibition) at 10uM” value is listed as -50.4%. The same measure for `COc1cc(/C=C(\C#N)c2nc3ccccc3[nH]2)cc(Br)c1OCc1ccccc1`: 0.571%; for `COc1cccc(C(=O)C2CCCN(Cc3cccc(-n4nc(C)cc4C)c3)C2)c1` (centres unmarked): -59.4%; for `O=C(c1cc2ccccc2o1)N(Cc1ccco1)Cc1cccs1`: -35.4%. With `CN(C)Cc1c(O)ccc2ccccc12`, the “hERG current change (%, negative = inhibition) at 10uM” value is 0.0591%. The same measure for `Cl.O=S(=O)(NCC(c1ccco1)N1CCCCC1)c1ccccc1C(F)(F)F` (centres unmarked): -6.8%; for `CCOc1ccc(-c2nc(CN3CCCCC3CCn3cccn3)c(C)o2)cc1` (centres unmarked): -71.5%. With `COc1ccc(-c2noc(C(C)NS(=O)(=O)c3ccc(NC(C)=O)cc3)n2)cc1` (centres unmarked), the “hERG current change (%, negative = inhibition) at 10uM” value is given as 17.5%. The same measure for `Cc1ccc(CNC(=O)C2CCCN(c3cnccn3)C2)cc1` (centres unmarked): -40%; for `COc1cc2c(c(OC)c1OC)-c1c(cc3c(c1OC)OCO3)C1OC2[C@@H](C)[C@H]1C` (some centres unmarked): -4.76%. `COc1ccc(NS(=O)(=O)c2cc3c(cc2C)N(C)CCO3)c(OC)c1`: the “hERG current change (%, negative = inhibition) at 10uM” value came out at 1.28%.

`CC(=O)Nc1ccc(NC(=O)CSc2ccc3nnc(-c4ccccn4)n3n2)cc1`: the “hERG current change (%, negative = inhibition) at 10uM” value is on record as 17.7%. The same measure for `CC(CNC(=O)c1cccs1)c1ccc([N+](=O)[O-])cc1` (centres unmarked): 4.3%. The same measure for `COc1cccc2cc(C(=O)Nc3cc(C)cc(C)c3)/c(=N/NS(=O)(=O)c3ccccc3)oc12`: 19.5%; for `CCOC(=O)C1(Cc2ccccc2C(F)(F)F)CCN(C2CCC2)CC1`: -36.6%; for `COc1ccc(CCN=C2SCC(=O)N2C)cc1OC`: -4.8%. The same measure for `COc1ccc(S(=O)(=O)Cc2ccc(C(=O)NCc3ccccc3OC)o2)cc1`: -41.6%; for `Cc1ccccc1Nc1cc(C(=O)NCc2ccco2)c2ccccc2n1`: 20.3%. Take `COC(C(=O)Nc1ccc(F)c(F)c1)c1ccccc1` (centres unmarked): the “hERG current change (%, negative = inhibition) at 10uM” value is -13.7%. The same measure for `O=C(C1=C[C@@H](C2CCCCC2)C[C@@H](OCCCCO)O1)N1CCN(Cc2ccc3c(c2)OCO3)CC1`: -45.1%; for `Cc1cccc(NC(=O)CSCC(=O)Nc2cc(S(=O)(=O)N3CCOCC3)ccc2OC(C)C)c1`: -87.2%; for `COc1ccccc1NC(=O)COc1coc(CN2CCN(c3ccccc3)CC2)cc1=O`: -60%. Regarding `COc1ccc(C(=O)Nc2ccnn2C2CCN(Cc3ccncc3)CC2)cc1`, the “hERG current change (%, negative = inhibition) at 10uM” value was -8.86%. The same measure for `N#C/C(C(N)=O)=C1/CCc2ccccc2N1`: -9.51%; for `Cc1cc(=O)c(C(=O)O)nn1-c1ccccc1`: 5.86%; for `Cc1ccc(S(=O)(=O)N2CCCC(c3nnc4n3-c3ccccc3SC4)C2)cc1` (centres unmarked): -92.8%. The same measure for `Clc1ccccc1OCCN1CCC(Cc2ccccc2)CC1.O=C(O)C(=O)O`: -73.4%; for `O=C(NCCNC(=O)c1ccccc1)c1ccccc1`: 2.89%; for `Cc1ccc(C(=O)Nc2nnc(SCC(=O)N3CCCc4ccccc43)s2)cc1`: 7.27%.
